Each structure is given as a SMILES string. This is part of a sample that, as a whole, favours compounds with a hit. Of some 83,000 tested, about 20% had one in any assay.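 A percent growth of 40 corresponds to 60% growth inhibition; 0 means no net growth; -100 means all cells died. Active threshold: below 10.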 Unmarked numbers belong to inactive results. Activity calls are given as the source filed them.

Assay in all cases: NCI-60 one-dose screen, 48 h (100 = growth as untreated, 0 = no growth, -100 = all killed)
Details in all cases: 10 µM unless noted

The test system of test [1] is SK-MEL-2 melanoma.
For test [2], the system named is EKVX NSCLC.
Test [3] relates to SN12C renal.
Test [4] deals with UO-31 renal.
Test [5] concerns TK-10 renal.
Test [6] has as its system ACHN renal.
Test [7] concerns A498 renal.
For test [8], the system named is CCRF-CEM leukemia.
Test [9] deals with MOLT-4 leukemia.
Test [10] concerns SR leukemia.
Test [11] deals with RPMI-8226 leukemia.
For test [12], the system named is OVCAR-8 ovarian.
The subject of test [13] is OVCAR-5 ovarian.
For test [14], the system named is OVCAR-4 ovarian.
Test [15] has as its system SK-OV-3 ovarian.
In test [16] the test system is IGROV1 ovarian.
Test [17] has as its system OVCAR-3 ovarian.
The test system of test [18] is HS 578T breast.
In test [19] the test system is NCI/ADR-RES ovarian.

Turning to `FC(F)(F)c1cn(CC2CNC2)c2ncnc(Cl)c12`, the growth in test [1] was 103%; in [2] it was 109%; in test [3], 102%; in [4], 102%; in [5] it was 104%; in test [6] it was 104%. Further, the growth is 112% in test [7]; 86.7% in test [8]; 89.9% in test [9]; 87% in test [10]; 105% in test [11]; 92.2% in test [12]. The growth was 112% in test [13]; 110% in test [14]; 108% in [15]; 105% in test [16]; 103% in test [17]; 105% in [18]. Moreover, the growth in test [19] was 102%.
Turning to `CCOC(=O)C1CSC(C)(C(=O)OCC)N1` (centres undefined), the growth in [1] is 99.4%; in [2], 94.7%; in test [3], 104%; in test [4] it was 95.6%; in [5] it was 91.9%; in test [6], 110%. Moreover, the growth in test [7] is 118%; in test [8], 103%; in [9] it was 92.8%; in [10] it was 97.3%; in test [11], 96.3%; in [12], 110%. Besides, the growth in test [13] was 98.2%; in [14] it was 109%; in test [15], 91.7%; in test [16] it was 104%; in [17] it was 100%; in test [18], 112%. Also, in test [19], the growth was 101%.
For `CC(C)(C)NCC(O)COc1c(Br)c(Br)c(Br)c2c1OC(C)(C)C2` (centres undefined), the growth in test [1] was -71.9% (active); in [2] it was 50.1%; in test [3], 33.2%; in test [4], -81.8% (active); in [5] it was -77.8% (active); in test [6], -60.1% (active). Further, the growth in test [7] was -6.49% (active); in test [8] it was -62.5% (active); in [9] it was -56.1% (active); in test [10] it was -61.6% (active); in test [11], -72.8% (active); in [12] it was -54.8% (active). Also, the growth in test [13] was -73.2% (active); in [14] it was 15.3%; in test [15], 92.1%; in [16] it was -84.2% (active); in [18], -64.8% (active); in test [19] it was -15.9% (active).
Take `Nc1nc(Cl)cc(NCCCCNc2cc(Cl)nc(N)n2)n1`: the growth is 87.6% in [1]; 102% in [2]; 126% in test [3]; 96.5% in test [4]; 111% in test [5]; 107% in test [6]. Besides, the growth is 174% in test [7]; 84.5% in test [8]; 94.8% in [9]; 98.9% in test [10]; 96.4% in [11]; 99.5% in [12]. In addition, the growth in [13] is 94.9%; in [14], 104%; in test [15] it was 113%; in test [16] it was -19.9% (active); in [18], 126%; in [19] it was 107%.
Regarding `COc1cc(NC(C)CCCN2C(=O)c3ccccc3C2=O)c2nccc(C)c2c1OC` (centres undefined), the growth in test [1] was 87.6%; in test [2], 98.4%; in test [3] it was 126%; in [4], 80.9%; in [5] it was 122%; in test [6], 110%. Besides, the growth is 92.9% in test [7]; -14.2% (active) in test [8]; -44.2% (active) in test [9]; 33% in test [10]; 64.3% in test [11]; 91.6% in test [12]. The growth was 110% in [13]; 70.5% in test [14]; 107% in test [15]; 44.1% in test [16]; 98.7% in [18]; 74% in test [19].
Take `CCC1S/C(=N\N=C(/C)c2cccs2)N(c2ccccc2)C1=O` (centres undefined): the growth was 141% in test [1]; 105% in test [2]; 135% in test [3]; 110% in [4]; 114% in [5]; 113% in test [6]. Besides, the growth in test [7] is 108%; in test [8], -39.5% (active); in test [9], 63.9%; in test [10] it was 32.6%; in test [11], 110%; in test [12], 97.3%. The growth in test [13] is 111%; in test [14], 99.7%; in [15], 121%; in [16], -27.2% (active); in test [18], 123%; in test [19], 99%.
For `Nn1c(SCC(=O)Nc2cc(Cl)c(Cl)cc2Cl)nnc1-c1cc(F)c(Cl)cc1Cl`, the growth in test [1] is 87.3%; in test [2], 66.5%; in [3] it was 151%; in test [4], 65.2%; in [5], 123%; in [6] it was 210%. The growth in [7] was 115%; in test [8], 125%; in test [9], 84.8%; in test [10] it was 99.5%; in test [11], 132%; in test [12] it was 97.5%. The growth in test [13] was 108%; in test [14] it was 120%; in test [15], 105%; in test [16], 55.2%; in test [18], 103%; in [19], 99.7%.
For `C[C@H]1C=C(C[C@@H](O)CC#CC#CCCCCC[C@@H](O)[C@H]2CCC(=O)O2)C(=O)O1`, the growth in test [1] is 118%; in test [2], 96.7%; in [3] it was 105%; in test [4], 81.2%; in [5] it was 115%; in test [6], 103%. Also, the growth is 107% in test [7]; 106% in [8]; 114% in [9]; 121% in test [10]; 114% in [11]; 110% in test [12]. Moreover, the growth is 95.6% in [13]; 105% in test [14]; 95.5% in test [15]; 54.1% in test [16]; 117% in test [18]; 95.5% in test [19].
With `COc1ccccc1N1CCN(CC(O)COc2c(Br)c(Br)c(Br)c3c2OC(C)(C)C3)CC1` (centres undefined), the growth was 60.5% in test [1]; 117% in test [2]; 65.8% in test [3]; 13.2% in test [4]; 40.5% in test [5]; 56.1% in test [6]. The growth is 55.9% in [7]; -54.6% (active) in test [8]; -36.7% (active) in test [9]; -50.4% (active) in test [10]; 1.1% (active) in [11]; 62.2% in [12]. The growth in [13] was 61.2%; in test [14], 30.4%; in test [15], 84.2%; in test [16], -19.7% (active); in test [18] it was 67.3%; in [19], 45.7%.

For the origin of these results see PubChem BioAssay (NCI).
